Here are results for 34 molecules from PubChem BioAssay (NCATS).

The structures appear in SMILES notation. A number with no mark means an inactive call. Inconclusive results are not listed. Calls of active or inactive are those of the source.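 How the source made its calls, unless noted: active means compounds whose dose series gives a full or clear partial fitted curve of increased nuclear translocation; inconclusive means weak partial curve or effect only at the top dose; inactive means no dose-dependent translocation response.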

Sequence of Glucocorticoid receptor (Homo sapiens) (P04150 whole entry, looked up): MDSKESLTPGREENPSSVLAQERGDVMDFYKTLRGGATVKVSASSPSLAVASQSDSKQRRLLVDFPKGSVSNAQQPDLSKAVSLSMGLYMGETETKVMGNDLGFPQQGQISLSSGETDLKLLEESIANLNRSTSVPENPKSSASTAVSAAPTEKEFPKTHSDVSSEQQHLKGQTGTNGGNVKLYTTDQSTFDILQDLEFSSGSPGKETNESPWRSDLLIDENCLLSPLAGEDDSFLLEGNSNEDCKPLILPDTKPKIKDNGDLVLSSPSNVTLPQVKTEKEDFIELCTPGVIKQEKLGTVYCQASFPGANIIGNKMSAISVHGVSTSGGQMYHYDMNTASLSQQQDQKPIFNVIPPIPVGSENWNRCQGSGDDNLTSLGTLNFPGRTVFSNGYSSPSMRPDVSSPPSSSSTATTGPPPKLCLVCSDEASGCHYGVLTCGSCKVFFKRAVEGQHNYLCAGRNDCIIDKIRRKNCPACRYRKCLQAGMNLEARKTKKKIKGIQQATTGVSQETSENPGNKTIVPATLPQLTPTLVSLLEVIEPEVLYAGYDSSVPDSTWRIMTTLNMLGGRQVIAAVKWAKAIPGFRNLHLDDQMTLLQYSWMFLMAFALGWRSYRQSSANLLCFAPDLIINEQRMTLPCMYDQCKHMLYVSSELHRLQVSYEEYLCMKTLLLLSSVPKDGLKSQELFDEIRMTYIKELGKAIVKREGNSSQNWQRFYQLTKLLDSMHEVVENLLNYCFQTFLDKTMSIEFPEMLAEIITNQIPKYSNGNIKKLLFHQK

Tested on in one assay: not listed separately
The assay is described as follows: Stat Signaling Pathway (AID 446; active means well fitted curve in either direction with a large enough effect, not every such curve was filed as active;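 further: ME-180 cervical cancer cells given 40 pM IL-6 alongside compound; SIE-controlled beta-lactamase reporter measured as 460/530 nm FRET emission ratio; on the % scale 0 is the no-effect control and ±100 the full control effect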). To be noted: ME-180 SIE beta-lactamase reporter, IL-6 stimulated, 5 h; at 17.2 µM (top of the series) unless noted. The procedure, abridged: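 ME-180 SIE-bla cells; overnight plating; cpd + IL-6 40 pM, 5 h, 37 C; LiveBLAzer 2.5 h RT; 460/530 nm emission ratio. Normalized to 300 pM IL-6 and 125 nM JAK inhibitor controls.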
In the case of `CSc1ccc2c(c1)N(CC[C@H]1CCCCN1C)c1ccccc1S2`, the activity, negative = inhibition was -7.21%.
`N#CC1=C(SCC(=O)c2ccccc2)NC2=C(C(=O)CCC2)C1c1ccco1` (stereo not drawn): the activity, negative = inhibition is -23.9%.
The same measure, in the same setting: the result for `COC(=O)C1=C(C)NC(C)=C(C(=O)OCCN(C)Cc2ccccc2)[C@@H]1c1cccc([N+](=O)[O-])c1` reads -11.8% [at 38 µM].
Consider `CN(CCCCCNC(=O)/C=N/O)Cc1ccccc1`, for which the activity, negative = inhibition is 9.45%.
Still for that read-out and setting: the result for `CC1(C)Cc2c(sc3c2C2=NCCN2C=N3)CS1` reads 5.3%; that for `N#C[C@@H](Cc1ccc(O)c(O)c1)C(=O)N1CCc2ccccc21`, 26% [at 38 µM].
Same read-out and setting: then `Cc1c(C)c2c(c(C)c1O)CC[C@@](C)(CN1CCN(c3cc(N4CCCC4)nc(N4CCCC4)n3)CC1)O2`, with 19.8% [at 38 µM].
Turning to `Cc1ccc2nc(C(F)(F)F)c(C#N)c(N)c2c1`, the activity, negative = inhibition is -100% (active).
Turning to `COc1cccc(-c2nnc3sc(C4CCCCC4)nn23)c1`, the activity, negative = inhibition was -91.1% (active).

The next assay has as its target Glucocorticoid receptor (Homo sapiens) (UniProt P04150). The assay is described as follows: GR-GFP Redistribution (AID 450). Further: potency means the concentration at half of the fitted maximal effect. To be noted: U2OS GR-GFP nuclear translocation, laser cytometry, 2 h; series mostly up to 20.6 µM.
As for `Cc1ccc(C2C3CN(C(C)C)CC=C3C(C#N)=C(N)C2(C#N)C#N)cc1` (stereo not drawn), the Potency was more than 20.6 µM.
As for `Cn1c(NCc2ccccc2)nc2c1c(=O)n(Cc1ccc(Br)cc1)c(=O)n2C`, the Potency is more than 20.6 µM.
The same measure, in the same setting: then `COC(=O)c1ccc(C2/C(=C(\O)c3ccc(OC)c(C)c3)C(=O)C(=O)N2c2cc(C)on2)cc1` (stereo not drawn), with more than 20.6 µM.
As for `N#Cc1nc(-c2cccs2)oc1NCc1ccc2c(c1)OCO2`, the Potency is more than 20.6 µM.
In the case of `Oc1c(Cl)cc(Cl)cc1CNc1ccc(Br)cn1`, the Potency was more than 20.6 µM.
The same measure, in the same setting: then `O=C(Nc1ccc(N2CCN(C(=O)c3ccccc3)CC2)c(Cl)c1)c1ccc(Br)o1`, with more than 20.6 µM.
With `Cc1ccc2[nH]c3c(N4CCN(Cc5ccc6c(c5)OCO6)CC4)ncnc3c2c1`, the Potency was more than 20.6 µM.
As to `N#Cc1c(N)nc(SCc2ccccn2)c(C#N)c1-c1cccs1`, the Potency was more than 20.6 µM.
For the molecule `COc1cccc(-c2nc(NC(C)C)c3ccccc3n2)c1O`, the Potency is more than 20.6 µM.
Consider `Cc1ccc(N2C(=O)c3sc4nnc(C)c(=O)n4c3C2=O)cc1`, for which the Potency was more than 20.6 µM.
As to `N#CC1=C(SCC(=O)c2ccccc2)NC2=C(C(=O)CCC2)C1c1ccco1` (stereo not drawn), the Potency is more than 20.6 µM.
The same measure, in the same setting: the result for `COC(=O)C1=C(C)NC(C)=C(C(=O)OCCN(C)Cc2ccccc2)[C@@H]1c1cccc([N+](=O)[O-])c1` reads more than 46 µM; that for `N#CC1=C(N)NC(SCc2ccc(Cl)cc2)=C(C#N)C12CCCCC2`, more than 20.6 µM.
On to `CCC(=O)Oc1oc(-c2ccccc2)nc1C=Nc1ccccc1OC`, for which the Potency is more than 20.6 µM.
On the same count and under the same terms, the result for `N#C/C(=C\N1CCN(Cc2ccc3c(c2)OCO3)CC1)c1nc2ccccc2s1` reads more than 20.6 µM.
For the molecule `Cc1ccc(-n2ncc3c(N4CCN(c5ccccc5)CC4)ncnc32)c(C)c1`, the Potency is more than 20.6 µM.
Consider `Cc1ccc2[nH]c3c(N4CCN(Cc5ccccc5)CC4)ncnc3c2c1`, for which the Potency was more than 20.6 µM.
Take `CN(CCCCCNC(=O)/C=N/O)Cc1ccccc1`: the Potency was more than 20.6 µM.
Take `COc1ccc2[nH]c3c(N4CCN(Cc5ccc6c(c5)OCO6)CC4)ncnc3c2c1`: the Potency was more than 20.6 µM.
`C=C1C[C@@]23C[C@]1(O)CC[C@@H]2[C@]12C=C[C@@H](O)[C@@](C)(C(=O)O1)[C@@H]2[C@@H]3C(=O)O`: the Potency is more than 46 µM.
Same read-out and setting: then `c1ccc2c(c1)CCN(c1ncnc3c1[nH]c1ccccc13)C2`, with more than 20.6 µM.
The same measure, in the same setting: the result for `CCCCN(CCCC)c1nc2ccccc2nc1C(C#N)C(=O)NCCCOC` (stereo not drawn) reads more than 20.6 µM; that for `CC1(C)Cc2c(sc3c2C2=NCCN2C=N3)CS1`, more than 20.6 µM; that for `CC1(C)Cc2c(C#N)c(N3CCN(C(=O)c4ccco4)CC3)nc(Cc3ccccc3)c2CO1`, more than 20.6 µM.
Consider `COc1cccc(-c2nnc3sc(-c4cccs4)nn23)c1`, for which the Potency was more than 20.6 µM.
As to `N#Cc1nc(-c2ccccc2Cl)oc1N1CCCCC1`, the Potency was more than 20.6 µM.
On the same count and under the same terms, then `CCc1cc2c(=O)c(-c3nc4ccccc4[nH]3)coc2cc1OC(=O)N1CCOCC1`, with more than 20.6 µM; and `OC1(c2cccc(C(F)(F)F)c2)CCN(c2ncnc3c2[nH]c2ccccc23)CC1`, with more than 20.6 µM.
With `Fc1ccc2[nH]c3c(N4CCN(Cc5ccc6c(c5)OCO6)CC4)ncnc3c2c1`, the Potency is more than 20.6 µM.
